Assay results reported in PubChem BioAssay (Tox21).
Several values for one entry are separate records, joined by “and”; a condition that tells them apart may be missing. Equal values may be shown once. Records with an inconclusive call do not appear. A call without a number means that no potency is given here. Activity calls are given as the source filed them. Calls follow the shape of the full dose curve.

These compounds were tested against 5-hydroxytryptamine receptor 2A (Homo sapiens) (UniProt P28223) (assay: 5-hydroxytryptamine receptor 2A (HTR2A) small molecule agonists, cell-based qHTS assay (AID 1963587; also: nearly all actives have a fitted effect of over 30% in size)). Settings: HTR2A-CHO cells, calcium flux fluorescence, agonist mode; series mostly up to 76.8 µM.
5-hydroxytryptamine receptor 2A (Homo sapiens), sequence (P28223 whole entry, looked up): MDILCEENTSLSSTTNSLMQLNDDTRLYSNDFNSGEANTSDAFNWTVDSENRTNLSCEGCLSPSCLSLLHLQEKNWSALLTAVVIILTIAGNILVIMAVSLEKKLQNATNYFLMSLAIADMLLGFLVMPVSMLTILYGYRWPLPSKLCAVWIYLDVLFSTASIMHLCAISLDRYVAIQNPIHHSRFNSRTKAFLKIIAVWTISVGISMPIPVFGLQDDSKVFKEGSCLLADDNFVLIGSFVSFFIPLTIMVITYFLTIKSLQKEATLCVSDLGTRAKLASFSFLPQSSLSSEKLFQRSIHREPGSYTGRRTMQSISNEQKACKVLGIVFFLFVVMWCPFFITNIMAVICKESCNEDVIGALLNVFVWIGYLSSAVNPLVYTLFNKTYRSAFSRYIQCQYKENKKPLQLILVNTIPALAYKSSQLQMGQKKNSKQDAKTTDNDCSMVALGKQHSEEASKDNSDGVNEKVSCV
Excerpt: National Center for Advancing Translational Sciences [NCATS]
Division of Preclinical Innovation [DPI]
U.S. Environmental Protection Agency [EPA]
National Institutes of Environmental Health Sciences [NIEHS]
National Toxicology Program [NTP]
U.S. Food and Drug Administration [FDA]
The HTR2A receptor is a subtype of the 5-HT2 receptor that belongs to the serotonin receptor family and is a G protein-coupled receptor (GPCR). The HTR2A-CHO cell line stably expressing human 5-hydroxytryptamine receptor 2A (HTR2A) can be used for screening agonists of interactions between 5-HT2 and its ligands. The HTR2A-CHO calcium flux assay is a homogeneous fluorescence-based assay for detecting the intracellular calcium level using FDSS kinetic plate reader system.
HTR2A-CHO cells were dispensed at 2000 cells/3uL/well in 1536-well black-clear bottom plates using a Multidrop Dispenser. After the assay plates were incubated at a 37 C/5% CO2 incubator for 18 h, 3 uL of Dye Loading Buffer was transferred to the assay plate by a Flying Reagent Dispenser. The assay plates were incubated at 37 C for 1h. For agonist mode, 23 nL of compounds dissolved in DMSO, positive controls or DMSO only was transferred to the assay plate by a pin tool. The fluorescence intensity in the plates was measured using FDSS 7000EX kinetic plate reader for 2 min at 1 sec intervals.
Potency is read from the fitted curve at half-maximal effect.

Structure (SMILES) | Potency
CCc1ccc(C2CCNCC2)cc1 | 8.49 µM (active)
CNC(=O)CSP(=O)(OC)OC | inactive
CCCCCCCCCC(=O)O[C@H]1CC[C@H]2[C@@H]3CCC4=CC(=O)CC[C@@H]4[C@H]3CC[C@]12C | inactive
OCC(c1ccc(Cl)cc1)c1ccc(Cl)cc1 | inactive
CC1(C)C(/C=C(\Cl)C(F)(F)F)C1C(=O)OC(C#N)c1cccc(Oc2ccccc2)c1 (stereo not given) | inactive
CCCCCCCCBr | inactive
CC(C)N1C(=O)N(c2ccccc2)CSC1=NC(C)(C)C | inactive
N#CSCc1ccccc1 | inactive
CC(=O)[O-].CC(=O)[O-].CC(=O)[O-].[Cr+3] | inactive
ClC1=C(Cl)C2(Cl)C(CBr)CC1(Cl)C2(Cl)Cl (stereo not given) | inactive
CC(=O)[O][Pb]([c]1ccccc1)([c]1ccccc1)[c]1ccccc1 | 49 µM (active)
COC(=O)C1=CCCN(C)C1 | inactive
N#C/C=C/c1ccccc1 | inactive
CCCCC(=O)Cl | inactive
CC1CCC(C(C)C)C(OC(=O)c2ccccc2N)C1 (stereo not given) | inactive
Clc1ccccc1 | inactive
O=C(Cl)c1ccc(Cl)cc1 | inactive
CCCC[N+](=O)[O-] | inactive
CCCCOC(C)=O | inactive
Nc1cc(Cl)ccc1O | inactive

Structure (SMILES) | Potency
Fc1ccc(Oc2ccnc3cc(Cl)cc(Cl)c23)cc1 | inactive
C#C[C@]1(O)C=C[C@H]2[C@@H]3CCC4=CC(=O)CC[C@@H]4[C@H]3CC[C@@]21CC | inactive
CC(C)(c1cc(Cl)c(O)c(Cl)c1)c1cc(Cl)c(O)c(Cl)c1 | 55 µM (active) and 24.5 µM (active)
CC(=O)c1ccc(-c2ccccc2)cc1 | inactive
Oc1ccc(I)cc1 | inactive
CCC1(C2=NCCN2)Cc2ccccc2O1 (stereo not given) | inactive
CCOP(=S)(OCC)Oc1ncn(-c2ccccc2)n1 | inactive
COP(=S)(OC)Oc1nc(Cl)c(Cl)cc1Cl | inactive
Cc1nc(N(C)C)nc(OC(=O)N(C)C)c1C | inactive
C=COC(C)=O | inactive
BrCC(Br)(Br)Br | inactive
Oc1c(Cl)cc(Cl)cc1Cl | inactive
COc1cc(OC)nc(NC(=O)NS(=O)(=O)c2ncccc2OCC(F)(F)F)n1 | inactive
Brc1cccc(-c2ccccc2)c1 | inactive
CC(C)CCCCCCCOC(=O)c1ccccc1C(=O)OCCCCCCCC(C)C | inactive
NC(=O)c1ccc(N)nc1 | inactive
O=C1CN=C(c2ccccc2)c2cc(Cl)ccc2N1CC1CC1 | inactive
COP(=S)(OC)Oc1ccc([N+](=O)[O-])c(C)c1 | inactive
O=C(NC(=O)c1c(F)cccc1F)Nc1ccc(OC(F)(F)C(F)OC(F)(F)F)c(Cl)c1 (stereo not given) | inactive
CC(=O)CCc1ccc2c(c1)OCO2 | inactive
